The source of these data is PubChem BioAssay.

One may read the inhibition as the drop in the measured response relative to a control, in per cent.

The structures appear in SMILES notation. Unmarked numbers belong to inactive results. How the calls were made is not given here.

For the test, the target named is Pantothenate synthetase (Mycobacterium tuberculosis (strain ATCC 25618 / H37Rv)) (UniProt P9WIL5). Briefly: Recombinant Mtb pantothenate synthetase (PanC) inhibitors, coupled enzyme, confirmatory (AID 375).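 Further: 0% = full reaction with vehicle and 100% = no enzyme background.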 Particulars: coupled enzyme assay; at 10 µM, hits give high values.
Chain of Pantothenate synthetase (Mycobacterium tuberculosis (strain ATCC 25618 / H37Rv)) (P9WIL5 whole entry, looked up): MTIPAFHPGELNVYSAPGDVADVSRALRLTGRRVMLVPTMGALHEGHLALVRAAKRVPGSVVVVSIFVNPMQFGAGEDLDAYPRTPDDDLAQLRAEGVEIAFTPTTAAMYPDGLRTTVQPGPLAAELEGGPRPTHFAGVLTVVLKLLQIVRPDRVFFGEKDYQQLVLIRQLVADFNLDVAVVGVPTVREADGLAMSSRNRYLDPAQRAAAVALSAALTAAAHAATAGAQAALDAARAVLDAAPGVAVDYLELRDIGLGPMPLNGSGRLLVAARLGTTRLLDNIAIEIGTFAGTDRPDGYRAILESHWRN
`CNC(=O)CN(c1ccc(C(C)C)cc1)S(C)(=O)=O`: the inhibition was 0%.
In the case of `Cc1cc(C)n(-c2ccc(N3CCOCC3)nn2)n1` it was 0%.
In the case of `Cc1ccccc1C(=O)NC1CCN(Cc2nnnn2Cc2ccccc2)CC1` it was 4%; in that of `COc1cccc(NC(=O)N2CCC(N3CCCCC3)CC2)c1`, 0%; in that of `C(=C\c1ccccc1)/CN1CCN(Cc2ccc3c(c2)OCCO3)CC1`, 1%.
As for `CCc1nc2c(cnn2-c2ccc(Cl)cc2)c(=O)n1-c1ccc2c(c1)OCCO2`, the inhibition is 2%.
The value for `CCCc1cc(=O)n2[nH]cnc2n1` was 0%; that for `CS(=O)(=O)N(Cc1ccccc1)c1ccc(C(=O)N2CCOCC2)cc1` was 0%.
Take `O=C(CCSc1nc(-c2ccco2)cc(C(F)(F)F)n1)NCCc1ccccc1`: the inhibition was 1%.
Turning to `COc1ccc(C(=O)Nc2ccccc2C(=O)NCCN2CCOCC2)cc1`, the inhibition was 0%.
As for `COc1ccccc1-c1nc2n(n1)C(c1ccc(Cl)cc1)C(C(N)=O)=C(C)N2` (configuration not stated), the inhibition is 0%.
In the case of `O=C(Nc1ccc(Cl)c(C(F)(F)F)c1)N1CCCC(O)C1` (configuration not stated) it was 4%; in that of `CCC(=O)N(Cc1cc2c(C)ccc(C)c2[nH]c1=O)C1CCCCC1`, 0%.
The value for `Cc1cc(C)cc(NC(=O)c2nnn(Cc3cc(C)ccc3C)c2N)c1` was 0%.
For `CCCn1c2ccccc2c2nnc(SCC(=O)OCC)nc21`, the inhibition is 6%.
As to `COc1ccc(CCNC(=O)C2CC(=O)N(c3ccccc3)C2)cc1OC` (configuration not stated), the inhibition was 0%.
As for `CCc1ccc2oc(-c3cc(N)ccc3Cl)nc2c1`, the inhibition is 2%.
